Measurements published in PubChem BioAssay (NCATS).
Records with an inconclusive call do not appear. Calls of active or inactive are those of the source. Calls follow the shape of the dose curve; as a rule, active = well fitted inhibition curve with a large enough effect; inconclusive = small, poorly fitted or top-dose-only effect; inactive = no such curve, though single readings can be large or run the other way.

Test: qHTS assay for measurement of the activity of small molecule inhibitors on Zika virus induced Caspase-3 activity in human iPSC derived neural progenitor cells (hNPCs) (AID 1224857); also: nearly all actives have a fitted effect of over 65% in size; also: potency is read from the fitted curve at half-maximal effect; as to activity change, negative = inhibition: % of control where 0% means no effect
Conditions: hNPCs ZIKV-induced caspase-3/7, Caspase-Glo luminescence, 6 h; series mostly up to 45.7 µM; activity change, negative = inhibition: at the top concentration
In short: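 hNPCs seeded 350 cells/well, cultured 16–20 h; compounds added 1 h before ZIKV (2 FFU/cell), 37 C 6 h. Caspase-Glo 3/7 luminescence after 30 min RT; % inhibition from induction scaled to uninfected (0%) and infected (100%) wells.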

| SMILES | activity change, negative = inhibition | Potency |
| --- | --- | --- |
| C=CCc1cccc(/C=N/NC(=O)CN2CCN(Cc3ccccc3)CC2)c1O | 10.4% (inactive) | – |
| O=C(Nc1ccc(C(=O)O)c(O)c1)c1ccccc1 | -195% (inactive) | – |
| Clc1ccccc1-c1nc(-c2ccncc2)no1 | -148% (inactive) | – |
| Cc1ccc(O)c(-n2nc3ccccc3n2)c1 | -155% (inactive) | – |
| c1ccc(CCNc2nc(-c3ccccc3)cs2)cc1 | -185% (inactive) | – |
| NC(=O)C(c1ccccc1)(c1ccccc1)[C@@H]1CCN(CCc2ccc3c(c2)CCO3)C1 | -7.38% (inactive) | – |
| O=c1[nH]c2ccccc2n1CCCN1CCN(C(c2ccccc2)c2ccccc2)CC1 | -1.96% (inactive) | – |
| C#CC1(O)CC[C@H]2[C@@H]3CCC4=CCCC[C@@H]4[C@H]3CC[C@@]21C (some centres undefined) | 44.6% (inactive) | – |
| N=C(N)N | -24.5% (inactive) | – |
| O=C(O)Cc1cccc(-c2cc(CCCCCCc3ccc(O[C@H]4O[C@H](CO)[C@@H](O)[C@H](O)[C@@H]4O)c(-c4cccc(CC(=O)O)c4)c3)ccc2O[C@H]2O[C@H](CO)[C@@H](O)[C@H](O)[C@@H]2O)c1 | 14.4% [at 0.568 µM] (inactive) | – |
| CO/N=C(\C(=O)N[C@@H]1C(=O)N2C(C(=O)O)=C(COC(C)=O)CS[C@H]12)c1csc(N)n1 (stereo in doubt) | 20% (inactive) | – |
| C/C(=N\O)c1ccc(OCC(=O)N2CCCCC2)cc1 | – | 15.8 µM (active) |

Test: qHTS assay for measurement of the activity of small molecule inhibitors on Zika virus induced Caspase-3 activity in human astrocytoma cells (AID 1224859);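 also: plate controls were ZIKV-infected untreated cells for no effect and uninfected cells for full effect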
Conditions: SNB-19 ZIKV-induced caspase-3/7, luminescence, 6 h; series mostly up to 45.7 µM; activity change, negative = inhibition: at the top concentration
In short: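 Luminescence read-out (Caspase-Glo 3/7, 30 min RT) of caspase activity in SNB-19 cells infected 6 h with ZIKV, 2 FFU/cell, after 1 h compound pretreatment; % inhibition from induction normalised to uninfected (0%) and infected (100%) wells.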

| SMILES | activity change, negative = inhibition |
| --- | --- |
| COC(=O)Nc1nc2ccc(C(=O)C3CC3)cc2[nH]1 | 13.5% (inactive) |
| CCCCC/C=C\CC(O)/C=C/c1cccc(CC(O)CCCCO)n1 (centres undefined) | 8.06% (inactive) |
| O=C(CCN1CCN(CCO)CC1)N1c2ccccc2Sc2ccc(C(F)(F)F)cc21 | -4.74% (inactive) |
| O=Cc1ccc(O)c(O)c1O | -6.15% (inactive) |
| Cc1ccc(S(=O)(=O)/C=C/C#N)cc1 | 4.58% (inactive) |
| O=C(O)Cc1ccc2c(c1)C(=O)c1ccccc1CO2 | -10.8% (inactive) |
| CCCCC1C(=O)N(c2ccccc2)N(c2ccc(O)cc2)C1=O (centres undefined) | 23% (inactive) |
| Oc1ccc(C2CNCc3sccc32)cc1O (centres undefined) | -4.27% (inactive) |
| CN1CCc2cc(O)c(O)cc2C(c2ccccc2)C1 (centres undefined) | 0.552% (inactive) |
| N.N.N.N.N.N.N.N.N.N.N.N.N.N.O.O.[Ru+4].[Ru+5].[Ru+5] | -2.8% (inactive) |
| COc1ccnc2c1CCCCC2S(=O)c1nc2ccccc2[nH]1 (centres undefined) | -1.95% (inactive) |
| C=CC(=O)c1ccc(CCCCCC)cc1 | 8.69% (inactive) |
| CCN1/C(=C/C(C)=O)Sc2ccc(OC)cc21 | -3.29% (inactive) |
| C[N+](C)(C)CC(=O)[O-] | -5.18% (inactive) |
| CCCn1c(=O)c2[nH]c(-c3ccc(OCC(=O)NCCN)cc3)nc2n(CCC)c1=O | 20.9% (inactive) |
| O=C(CS)Nc1ccccc1 | -25.7% (inactive) |
| CO[C@@]1(NC(=O)Cc2cccs2)C(=O)N2C(C(=O)O)=C(COC(N)=O)CS[C@@H]21 | 2.23% (inactive) |
| COC(=O)c1nc(Cl)c(Cl)nc1N | 64.7% (inactive) |
| O=[N+]([O-])c1ccc2c(c1)S(=O)(=O)C=C2 | 8.89% (inactive) |
| CCCSc1ccc2nc(NC(=O)OC)[nH]c2c1 | -17.1% (inactive) |
| NCCSSCCN | -1.95% (inactive) |
| C=CC(N)CCC(=O)O (centres undefined) | 21.2% (inactive) |
| CC(=O)SCC(CC(=O)c1ccc(C)cc1)C(=O)O (centres undefined) | -18.7% (inactive) |
| COc1cc2nc(N3CCN(C(=O)OCc4ccccc4)C(C(=O)NC(C)(C)C)C3)nc(N)c2cc1OC (centres undefined) | -1.3% (inactive) |
| CC(C)ON([C@@H](C(=O)NO)C(C)C)S(=O)(=O)c1ccc(-c2ccccc2)cc1 | -5.26% (inactive) |
| O=C1C(SCCO)=C(SCCO)C(=O)c2ccccc21 | -7.4% (inactive) |
| CC(C)(C)c1ccc(S(=O)(=O)/C=C/C#N)cc1 | 34% (inactive) |
